PfGluPho inh = PfG6PD (Plasmodium falciparum) enzyme inhibition. PfGluPho enzyme, NADPH resazurin-diaphorase fluorescence. inhibition, % at 20 µM. 350,000 tested, 0.78% active. AID 504690;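 active = inhibition reaching at least a set limit at 20 µM in the primary screen, cut at about 59% in these data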
PHOSPHO1 inh = PHOSPHO1 (human) inhibition. Q8TCT1. recombinant PHOSPHO1, absorbance phosphatase assay. inhibition, % at 13.3 µM. 290,000 tested, 1.1% active. AID 1565; in the data active = inhibition above about 60%
Target sequence (Q8TCT1 whole entry, looked up): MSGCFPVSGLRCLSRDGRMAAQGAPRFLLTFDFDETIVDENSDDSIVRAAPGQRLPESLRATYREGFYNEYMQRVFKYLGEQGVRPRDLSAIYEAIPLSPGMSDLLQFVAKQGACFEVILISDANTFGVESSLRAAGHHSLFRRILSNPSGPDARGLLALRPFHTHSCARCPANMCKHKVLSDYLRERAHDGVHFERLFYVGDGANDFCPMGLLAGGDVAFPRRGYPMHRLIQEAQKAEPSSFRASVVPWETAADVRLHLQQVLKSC
H9c2 protect = myocardial damage modulation in H9c2 cells; H9c2 cardiomyocytes, H2O2 injury protection, ATPLite, 2 h; protection from H2O2 cell death, % at 20 µM; 360,000 tested, 0.63% active;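 active = compounds giving at least 50% protection of heart cells from peroxide-induced death in the single-dose screen, raw or plate-pattern-corrected value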
ALR inh = human ALR oxidase inhibition via reduced H2O2; P55789; purified ALR, DTT oxidation, H2O2 HRP-luminol luminescence; inhibition, % (no concentration beside the values); 290,000 tested, 3.8% active; AID 485317;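 active = mean replicate inhibition above about 79%, with every replicate also reaching it, limit read from the data; inconclusive = only one of the two criteria met; inactive = mean below limit and not every replicate reaching it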
Target sequence (P55789 whole entry, looked up): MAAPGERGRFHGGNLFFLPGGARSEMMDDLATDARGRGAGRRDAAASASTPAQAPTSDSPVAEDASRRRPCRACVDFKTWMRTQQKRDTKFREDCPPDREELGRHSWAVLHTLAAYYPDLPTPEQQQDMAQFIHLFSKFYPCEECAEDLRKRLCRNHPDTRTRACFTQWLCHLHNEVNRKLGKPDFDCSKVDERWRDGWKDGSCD
M18AAP inhibitor = PfM18AAP enzyme inhibition; 290,000 tested, 1.2% active; inhibition, % at 7.35 µM; recombinant PfM18AAP, H-Glu-NHMec fluorogenic cleavage; AID 1822;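 active = inhibition above the campaign mean inhibition over all tested compounds plus 3 SD, cut at about 28% in these data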
Large screens that a line does not name were inactive. Rows were chosen to be rich in hits. Some 5.6% of all compounds tested hit in one or more screens of this group.

CN1C(=O)C(N=Nc2ccccc2C(=O)O)N(C)C1=S (stereo not given)	ALR inh 98.0
CCc1ccc(OCC(O)CN2CCN(c3ccc(OC)cc3)CC2)cc1 (stereo not given)	ALR inh 94
COc1ccc(-c2ccccc2)cc1NC(=O)[C@@H]1O[C@H](CO)[C@@H](O)[C@H]1O	none (no result: PfGluPho inh, PHOSPHO1 inh, ALR inh, M18AAP inhibitor)
Cc1nn(C)c(C)c1NS(=O)(=O)c1c(C)n[nH]c1C	none (no result: PHOSPHO1 inh, M18AAP inhibitor)
O=C(N/N=C/c1cn(-c2ccccc2)nc1-c1cc2ccccc2o1)c1cccnc1	none
S=c1[nH]nc(-c2n[nH]c3c2CCC3)n1/N=C/C=C/c1ccco1	ALR inh 97.5
CN1OC[C@@H]2CN(C(=O)CCc3ccccc3)[C@H](c3cccc(-c4ccccc4)c3)C[C@@H]21	none (no result: PHOSPHO1 inh, ALR inh, M18AAP inhibitor)
CCOC(=O)CCCN(c1[nH]c(C)c(C)c1C#N)S(=O)(=O)c1ccc(C)cc1	none (no result: PHOSPHO1 inh, ALR inh, M18AAP inhibitor)
Cc1cc(C=O)c(C)n1-c1ccc(N2CCOCC2)cc1	none
COc1cccc(-c2ccnc3[nH]n(-c4ccccc4)c(=O)c23)c1	none
O=S(=O)(Nc1ccc(N2CCCCC2)cc1)c1ccccc1F	ALR inh 99
Cc1sc2nc(CSC(C)C(=O)Nc3ccc(C#N)cc3)[nH]c(=O)c2c1C (stereo not given)	ALR inh 98.3 (no result: PHOSPHO1 inh, M18AAP inhibitor)
Cc1cc(C(=O)O)ccc1-n1c(C)ccc1C	none (no result: PfGluPho inh, PHOSPHO1 inh, H9c2 protect)
COc1cc(/C=C2\C(=N)N3N=C(S(C)(=O)=O)SC3=NC2=O)ccc1OS(=O)(=O)c1ccccc1	ALR inh 91 (no result: PfGluPho inh, H9c2 protect)
Nc1nc(SCc2ccccc2)cc(SCc2ccccc2)n1	none (no result: PHOSPHO1 inh, ALR inh, M18AAP inhibitor)
CCc1cccc(Oc2nn[nH]n2)c1	ALR inh 98
CCCCNC(=O)NCc1cnn(C)c1C	none
Cc1nc2c(C(=O)N3CCOCC3)cnn2c(C)c1Cc1ccc(Cl)cc1	ALR inh 98.5
Cc1ccc(OCC(=O)Nc2cccc(S(=O)(=O)N3CCCCCC3)c2)cc1C	none (no result: PHOSPHO1 inh, M18AAP inhibitor)
CC(C)(C)NC(=S)NC(=O)C12CC3CCC(CC(C3)C1)C2	none
CCc1ccc(NC(=O)[C@H](C)NC(=O)C2CCN(C(=O)[C@@H](N)C(C)C)CC2)cc1	none (no result: PHOSPHO1 inh)
O=C(NNc1ccccn1)C(=O)NNS(=O)(=O)c1ccc(Cl)cc1	ALR inh 99
CCCSC1=C(C#N)C(c2cc(OC)ccc2OC)CC(=O)N1 (stereo not given)	none
O=C1N=c2ccccc2=C1c1sc(Nc2ccc(O)cc2)nc1O	none (no result: ALR inh)
CCSc1ncnc2c1sc1nc(-c3ccco3)c3c(c12)CC(C)(C)OC3	none (no result: PfGluPho inh, H9c2 protect)
NS(=O)(=O)c1ccc(NNC(=O)c2ccc(Br)o2)c([N+](=O)[O-])c1	ALR inh 86 (no result: PHOSPHO1 inh, M18AAP inhibitor)
CCN(CCCNC(=O)CN(C)S(=O)(=O)c1cccc2nsnc12)c1cccc(C)c1	ALR inh 99
O=C(COc1ccc(Cl)cc1Cl)NC(=S)N1CCCc2ccccc21	ALR inh 98
COC(=O)c1ccc(/C=C/C(=O)c2ccc(OC)c(OC)c2)cc1	ALR inh 99
CCC1(c2ccc(C)cc2)NC(=O)N(C(C)C(=O)Nc2ccc(N3CCOCC3)cc2)C1=O (stereo not given)	none (no result: PHOSPHO1 inh, ALR inh, M18AAP inhibitor)
COC(=O)Nc1sc2c(c1C(N)=O)CCC(C)C2 (stereo not given)	M18AAP inhibitor 49
O=C(NNC(=O)c1cc(S(=O)(=O)N2CCOCC2)c(Cl)cc1Cl)c1ccccc1F	none (no result: PHOSPHO1 inh, M18AAP inhibitor)
Cc1oc(-c2ccc(Cl)cc2)nc1CN1CCC(C(=O)NCc2cccs2)CC1	none (no result: ALR inh)
Cc1ccnc(NC(=O)c2cc([N+](=O)[O-])cc([N+](=O)[O-])c2)c1	PHOSPHO1 inh 65
Nc1ccc(OCc2ccccc2)cc1	ALR inh 97
C=C(C)COC(=O)c1ccccc1C(=O)OCC1(C)CO1 (stereo not given)	none (no result: PHOSPHO1 inh, ALR inh, M18AAP inhibitor)
Cc1nn2cnnc2c(C)c1Cc1c(F)cccc1Cl	none (no result: ALR inh)
COc1cccc(-c2nc(CS(=O)(=O)CC(=O)NCCCN3CCOCC3)c(C)o2)c1	ALR inh 99
COc1ccc(-c2nc(CSCC(=O)NC3CC3)c(C)o2)cc1OC	ALR inh 99
O=C(COC(=O)Cc1n[nH]c(=O)c2ccccc12)NNC(=O)c1ccc(Cl)cc1	H9c2 protect 66 (no result: PHOSPHO1 inh, M18AAP inhibitor)
COc1ccccc1/C=C\C=N\n1c(C2CCCCC2)n[nH]c1=S	none
O=c1/c(=C/c2ccc(O)cc2)sc2n1CCCN=2	ALR inh 98
Cc1ccc(S(=O)(=O)Oc2ccc(/C=C3\C(=N)N4N=C(S(C)(=O)=O)SC4=NC3=O)cc2)cc1	ALR inh 92
O=C(NCCc1ccccc1)C1CC(=O)N(C2CCCCC2)C1 (stereo not given)	none
CC(=O)n1cc(/C=N/NC(=O)c2sc(C)nc2C)c2ccccc21	H9c2 protect 56.5
O=C(Cc1ccccc1F)NNC(=O)c1cccs1	none (no result: PHOSPHO1 inh, M18AAP inhibitor)
Cc1cc(C(=O)CCl)c(C)n1Cc1ccco1	ALR inh 97
S=c1[nH]nc(-c2ccco2)n1/N=C/C=C/c1ccco1	PHOSPHO1 inh 69.4
O=c1c2c(C(F)(F)F)cc(C(F)(F)F)nc2[nH]n1-c1ccccc1	none
O=C(Nc1ccccc1)C1Cc2ccccc2CN1C(=O)c1ccco1 (stereo not given)	ALR inh 97.3
O=C(O)c1ccc(-n2c(-c3cc(C4CC4)[nH]n3)n[nH]c2=S)cc1	PHOSPHO1 inh 63 (no result: ALR inh)
CCCN(CCC)S(=O)(=O)c1cccc(-c2csc(C)n2)c1	none (no result: ALR inh)
Cc1[nH]c2ccccc2c1/C=N/NC(N)=S	none (no result: ALR inh)
Cc1nnc(SCC(=O)c2ccccc2)n1Cc1ccccc1	ALR inh 85
Cc1ccc(S(=O)(=O)N2CCCc3ccccc32)cc1	none (no result: PHOSPHO1 inh, ALR inh, M18AAP inhibitor)
CC(C)Cn1c(N)c(C(=O)COC(=O)Cc2cccc(C(F)(F)F)c2)c(=O)n(C)c1=O	none (no result: PHOSPHO1 inh, M18AAP inhibitor)
COc1ccc(NC2CCCN(C(=O)c3ccc(CSC)o3)C2)cc1OC (stereo not given)	ALR inh 99.1
Cc1ccc(F)cc1C(=O)N1CCOCC1c1cc(C(=O)Nc2ccccc2)no1 (stereo not given)	none (no result: PfGluPho inh, PHOSPHO1 inh, ALR inh, M18AAP inhibitor)
COc1ccc(OC)c(CCNC(=O)C(C)n2nc(C)c3c(C)n(-c4ccccc4)nc3c2=O)c1 (stereo not given)	PHOSPHO1 inh 70
CCCCCn1c(SCC(=O)c2ccccc2)nc2cc(C(=O)NCC3CCCO3)ccc2c1=O (stereo not given)	none (no result: PHOSPHO1 inh, ALR inh, M18AAP inhibitor)
Cc1ccc(S(C)(=O)=O)cc1C(=O)Nc1ccc(S(=O)(=O)Nc2nccs2)cc1	ALR inh 97 (no result: PHOSPHO1 inh, M18AAP inhibitor)
COc1ccc(N(C(=O)c2ccncc2)S(=O)(=O)c2cccs2)cc1	none
COc1ccc(NC(=O)C2CCCN2C(=O)Nc2ccc(OC)cc2)cc1 (stereo not given)	none (no result: ALR inh)
CCn1c(SCC(=O)Nc2ccc(NC(C)=O)cc2)nnc1C1CC1	none
Cc1ccc(-c2nc(CS(=O)CC(=O)NCc3ccc4c(c3)OCO4)c(C)o2)cc1 (stereo not given)	ALR inh 99
CN(C)c1ccc(NC(=O)c2sc(SCC(=O)Nc3nccs3)nc2N)cc1	PHOSPHO1 inh 67.3
CCN1CCc2c(OCC(=O)Nc3ccccc3)cccc2C1=O	none
Cc1ccc(OCc2nnc(SCc3nc4ccccc4[nH]3)n2Cc2ccco2)cc1	PHOSPHO1 inh 84
CCn1c2ccccc2c2cc(/C(C)=N/O)ccc21	ALR inh 98.2
